Reference: publication PMC4336329 (PLoS ONE, 2015)
Among all 310,000 compounds or so, about 14,000 (4.5%) showed an effect of 50% or more. Effects have a minus sign here. The entries come from a sample that favours strong results as a whole.

molecular target: human ether-à-go-go-related gene (hERG) potassium channel (human, UniProt Q12809); assay: primary screen, population patch clamp on CHO cells stably expressing hERG; higher = less effect of the substance
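Note: peak tail current of the secondary pulse compared with the same well before compound.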

human ether-à-go-go-related gene (hERG) potassium channel, sequence (Q12809 whole entry, looked up): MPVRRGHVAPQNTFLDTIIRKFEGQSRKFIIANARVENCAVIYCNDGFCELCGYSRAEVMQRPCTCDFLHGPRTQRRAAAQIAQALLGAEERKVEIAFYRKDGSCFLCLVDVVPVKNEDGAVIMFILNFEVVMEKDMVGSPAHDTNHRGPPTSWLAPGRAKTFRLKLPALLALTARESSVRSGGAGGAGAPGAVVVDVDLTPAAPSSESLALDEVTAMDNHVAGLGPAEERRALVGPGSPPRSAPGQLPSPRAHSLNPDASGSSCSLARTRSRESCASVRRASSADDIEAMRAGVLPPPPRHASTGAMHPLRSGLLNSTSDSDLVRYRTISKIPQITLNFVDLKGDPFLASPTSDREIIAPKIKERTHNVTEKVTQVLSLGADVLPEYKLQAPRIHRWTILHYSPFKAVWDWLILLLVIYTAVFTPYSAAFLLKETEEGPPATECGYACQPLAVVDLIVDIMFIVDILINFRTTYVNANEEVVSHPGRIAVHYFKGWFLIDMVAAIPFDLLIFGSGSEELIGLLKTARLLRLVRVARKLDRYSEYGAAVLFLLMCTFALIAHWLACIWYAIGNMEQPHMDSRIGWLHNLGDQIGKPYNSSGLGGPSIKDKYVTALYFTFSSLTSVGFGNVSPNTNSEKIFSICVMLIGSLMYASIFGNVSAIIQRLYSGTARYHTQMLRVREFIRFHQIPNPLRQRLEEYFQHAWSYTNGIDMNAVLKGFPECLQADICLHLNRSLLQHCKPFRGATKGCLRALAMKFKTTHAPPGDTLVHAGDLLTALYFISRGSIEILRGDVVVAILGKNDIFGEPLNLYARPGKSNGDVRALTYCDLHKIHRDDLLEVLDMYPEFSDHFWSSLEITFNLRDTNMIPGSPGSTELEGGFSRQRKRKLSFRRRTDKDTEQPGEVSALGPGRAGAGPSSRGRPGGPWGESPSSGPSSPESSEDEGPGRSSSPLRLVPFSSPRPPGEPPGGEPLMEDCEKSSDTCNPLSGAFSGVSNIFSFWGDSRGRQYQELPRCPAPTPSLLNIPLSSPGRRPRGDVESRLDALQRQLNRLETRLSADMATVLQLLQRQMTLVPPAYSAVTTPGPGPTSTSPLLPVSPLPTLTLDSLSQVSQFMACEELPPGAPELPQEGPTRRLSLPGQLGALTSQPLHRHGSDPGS

In order of falling “hERG current change (%, negative = inhibition) at 10uM” value:
1. Cc1ccc(CN2CCCN(Cc3ccccc3C)S2(=O)=O)cc1  21.1%
2. CCOC(=O)c1cnc2c(cnn2C)c1NCc1ccc(OC)cc1  16%
3. Cc1ccn2c(NCc3ccccc3)c(-c3cccs3)nc2c1  12.5%
4. O=C(CN1CCOCC1)Nc1ccccc1NC(=O)C1CCN(c2ncccn2)CC1  9.55%
5. CCOc1ccccc1N(CC(=O)NC1CCCCC1)C(=O)CNC(=O)c1ccco1  8.1%
6. CN1C(=O)c2ccc(C(=O)Nc3ccc(Br)cn3)cc2C1=O  7.17%
7. Cc1nc2sccn2c1-c1csc(NCc2ccccc2)n1  6.86%
8. Cc1sc(N)c(C(=O)c2ccccc2Cl)c1C  3.8%
9. Br.Cc1nc2ncccn2c1-c1csc(Nc2ccc(S(N)(=O)=O)cc2)n1  0.703%
10. COC(=O)c1cc2occc2n1CC(=O)Nc1ccc(OC)c(OC)c1OC  0.151%
11. C=CCNc1nc(-c2c(C)nc3ncccn23)cs1  -0.737%
12. COC(=O)c1ccc(/C=N/NS(=O)(=O)c2cc(C)ccc2C)cc1  -0.827%
13. COC(=O)c1cc2sccc2n1CC(=O)Nc1ccc(OC)c(OC)c1OC  -1.08%
14. c1coc(CNc2nc(-c3ccncc3)cs2)c1  -3.17%
15. Fc1ccc(CN2CCN(c3ncccn3)CC2)cc1  -3.32%
16. Cc1cc(Cl)ccc1NC(=O)CN1C(=O)C(=O)N(C2CCCC2)C1=O  -5%
17. c1coc(CNc2nc(-c3cccs3)cs2)c1  -9.83%
18. Cc1ccc(-n2nnnc2-c2cnc(N3CCCC3)nc2C(F)(F)F)cc1  -9.95%
19. Oc1ccc(-c2csc(NCc3ccco3)n2)cc1  -10.2%
20. Cc1nc(C)c(-c2csc(NCc3ccco3)n2)s1  -10.9%
21. COc1ccc(CN(CC2CCCO2)C(=O)CN2C(=O)COc3ccccc32)cc1OC (centres unmarked)  -15.8%
22. Cc1ccc(-c2nc(CS(=O)CC(=O)NCCN(CC(C)C)CC(C)C)c(C)o2)cc1 (centres unmarked)  -19.4%
23. CCOc1ccc(NC(=O)CN2CC(c3ccccc3)CC2=O)cc1 (centres unmarked)  -19.9%
24. COc1ccc(C(=O)Nc2ccc(N3CCCCCC3)cc2)cc1S(=O)(=O)N1CCOCC1  -40.1%
25. OCC1(Cc2ccccc2)CCN(Cc2cnn(-c3ccccc3F)c2)CC1  -41.9%
26. Cc1nc2ncccn2c1-c1csc(NCc2ccco2)n1  -51.8%
27. Cc1ccn2c(-c3csc(NCc4ccco4)n3)c(C)nc2c1  -64.9%
28. Cc1ccc(-n2cc(CN3CCC(CO)(Cc4ccccc4)CC3)cn2)cc1  -65.1%
29. COC(=O)c1cc2sc(Cl)cc2n1CC(=O)Nc1ccc(OC)c(OC)c1OC  -68.9%
30. Cc1ccn2c(-c3csc(NCc4ccccc4)n3)c(C)nc2c1.Cl  -72.4%
31. Cc1nc2ccccn2c1-c1csc(NCc2ccco2)n1  -74.6%
32. Cc1ccc(-n2cc(CN3CCC(CO)(Cc4cccc(C(F)(F)F)c4)CC3)cn2)cc1  -76%
